# Source: PubChem BioAssay
# A selection: hits, their analogues and other compounds. The true share with any hit is near 7.3%.
# Tau ThT inhib: inhibitors of human tau fibril formation, thioflavin T binding | P10636 | AID 1460 | Potency, µM (highest dose often 57.4 µM), actives largely listed as inhibitors | recombinant tau K18 P301L, heparin-induced fibrillization, ThT fluorescence | 270,000 tested, 2.1% active; note: nearly all actives have a fitted effect of over 55% in size
# Target sequence (P10636 561-689 P618L limits assumed): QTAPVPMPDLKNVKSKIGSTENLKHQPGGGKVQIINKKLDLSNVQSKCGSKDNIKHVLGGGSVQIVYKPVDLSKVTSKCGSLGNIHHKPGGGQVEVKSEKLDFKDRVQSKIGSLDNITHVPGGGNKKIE
#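 K18 P301L tau (15 uM + 0.24 uM Alexa 594-tagged), heparin 20 uM, NaOAc pH 7, 6 h 37 C; ThT 30 uM, 1 h RT, ex 450/em 510 nm.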
# VP16 counter: counter-screen for ROR gamma inhibitors: Gal4-VP16 reporter. Drosophila S2 Gal4-VP16 UAS-luciferase, luminescence, 20 h. 310,000 tested, 3.5% active. Potency, µM (titrated, usually from 53.6 µM), actives largely listed as inhibitors;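 note: Gal4-VP16 expression switched on by copper sulfate through the metallothionein promoter; nearly all actives have a fitted effect of over 50% in size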
# RORg inh: ROR gamma (mouse) transcription inhibition. P51450. Drosophila S2 Gal4-RORgamma UAS-luciferase reporter, 20 h. Potency, µM (series often up to 53.6 µM), hits mostly inhibitors. 310,000 tested, 5.4% active. AID 2551; note: nearly all actives have a fitted effect of over 60% in size
#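 A Gal4/UAS one-hybrid system in insect cells: metallothionein-promoter Gal4–ROR gamma fusion plus Photinus luciferase reporter. Copper sulfate 700 uM final, 20 hr ambient incubation, luminescent detection after 10 min with reagent.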
# Tau FP inhib: tau fibrillization inhibition (FP); P10636; K18 P301L tau heparin fibrillization, Alexa594 FP, 6 h; Potency, µM (highest dose often 57.7 µM), usual class: inhibitors; 280,000 tested, 0.39% active; AID 1468; note: nearly all actives have a fitted effect of over 55% in size
#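 Heparin (20 uM) drove fibril formation of recombinant tau K18 P301L, 15 uM unlabeled with 0.24 uM Alexa 594 label, for 6 hr at 37 C in 100 mM sodium acetate pH 7. Fluorescence polarization (555/632 nm) read 1 hr after 30 uM ThT.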
# Tau fluor counter: counter-screen for tau fibril formation inhibitors; tau K18 P301L Alexa594 fluorescence, heparin fibrillization; Potency, µM (top dose mostly 57.7 µM); 280,000 tested, 0.93% active; note: nearly all actives have a fitted effect of over 55% in size
#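 Human tau K18 P301L (15 uM unlabeled, 0.24 uM Alexa 594-labeled) in 100 mM sodium acetate pH 7 with 20 uM heparin, 6 hr at 37 C. ThT 30 uM added, 1 hr ambient; Alexa 594 FP and total fluorescence read at 555/632 nm.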
# A number is an active result; i = inactive; ? = inconclusive; nt = no result shown; ! = not confirmed by another sample; [ ] = another dose, or the depositor's remark. Calls come from the whole dose curve; as a rule, active = well fitted curve in the direction sought with a large enough effect; inconclusive = small, poorly fitted or top-dose-only effect, or another doubt; inactive = no such curve, though single readings can be large; an effect the other way counts as inactive or inconclusive.
SMILES,Tau ThT inhib,VP16 counter,RORg inh,Tau FP inhib,Tau fluor counter
Cc1ccc2[nH]c3c(=S)nc[nH]c3c2c1,i,?,13µM,i,i
Cc1ccc(NC(=S)N2CCOCC2)cc1,i,i,i,i,i
Cc1ccc(C(=O)Oc2ccc(Cl)c3cccnc23)cc1[N+](=O)[O-],?,3.5µM,1.6µM,?,?
Cc1cccc(OC(C)C(=O)N2CCN(Cc3ccc4c(c3)OCO4)CC2)c1 (centres undefined),nt,i,i,nt,nt
CC(=O)N(Cc1ccc(F)cc1)C1=C(NCCc2ccccc2)C(=O)c2ccccc2C1=O,28.2µM,?,i,?,?
Cc1ccc(Cn2c(=O)c3cccnc3n(CC(=O)Nc3cccc(C(F)(F)F)c3)c2=O)cc1,i,?,i,17.8µM!,i
Cc1c(Cl)ccc2c(C(=O)NC(C)c3ccncc3)cc(-c3ccncc3)nc12 (centres undefined),?,13µM,?,i,i
COC(=O)C1=C(C(=O)OC)SC2(S1)C(C(=O)OC)=C(C(=O)OC)SC1=C2c2cc(C)cc(C)c2NC1(C)C,14µM,i,13µM,?,?
COc1ccc(Nc2nc(NN)nc(Nc3ccc(OC)cc3)n2)cc1,nt,?,i[1.91 µM],nt,nt
Cc1cc(Br)ccc1NC(=O)C(Cc1ccccc1)NS(=O)(=O)c1ccc(Br)s1 (centres undefined),i,nt,nt,i,i
COc1cccc(NC(=O)c2ccc(-c3ccc([N+](=O)[O-])cc3)o2)c1,?,i,i,i,?
CCC1=NN(C(=O)c2ccc(Br)cc2)C(O)(c2ccccc2)C1 (centres undefined),?,7.08µM,12.6µM,?,i
COc1cccc(CNC(=O)C2CCCN(S(=O)(=O)c3cn(C)cn3)C2)c1 (centres undefined),i,nt,nt,i,i
C=CCNC(=S)Nc1sc2c(c1C(=O)OCC)CC(C)(CC)OC2 (centres undefined),i,?,2.8µM,i,i
CC(=O)CC(=O)Nc1ncc(C(F)(F)F)cc1Cl,i,i,i,i,i
Cc1ccnc(NC(=S)NC(=O)/C=C/c2ccc(Cl)cc2)c1,?,13µM,14µM,i,i
Cc1ccc2nc(-c3ccccc3)c(CN3CCSCC3)n2c1,i,i,16µM,i,i
N/C(=N\N=C\c1ccc(O)c(O)c1)c1nonc1N,?,?,10µM,i,i
COc1ccccc1Nc1nc(N)nc(CSC(=S)N2CCCCC2C)n1 (centres undefined),?,7.08µM,7.94µM,?,?
O=C(Nc1ccc(Cl)cc1C(=O)Nc1ccccn1)c1ccco1,i,?,12.6µM,i,i
Cc1ccc(OCCn2c(C3CC(=O)N(Cc4ccc(F)cc4)C3)nc3ccccc32)c(C)c1 (centres undefined),i,nt,nt,i,i
CCOc1ccc(N/C=C/C(=O)c2ccc3ccccc3c2)c([N+](=O)[O-])c1,1.12µM,i,i,i,?
O=C(N/N=C/c1sc(N2CCCCC2)nc1-c1cccs1)C1CC1,?,?,7.1µM,i,?
COc1ccccc1NS(=O)(=O)c1cc(NC(=O)Nc2cccc(C)c2)ccc1N1CCCCC1,?,i,i,28µM,?
COc1ccc(C2CC(c3ccc(Cl)cc3Cl)n3nc(N)nc3N2)cc1 (centres undefined),i,i,i,i,i
SMILES,Tau ThT inhib,VP16 counter,RORg inh,Tau FP inhib,Tau fluor counter
COC(=O)C1(C(=O)OC)CC2=CCC3C(=O)N(c4ccccc4)C(=O)C3C2Cc2ccccc2[C@@H]1C[N+](=O)[O-] (some centres undefined),i,i,i,i,i
Nc1ccccc1Nc1cc(-c2ccccc2)nn1-c1ccccc1,?,i,i,i,14.1µM[quencher]
CCOc1ccc(Cc2n[nH]c(=S)n2Cc2ccccc2)cc1,i,i,4.5µM,i,i
O=C1NC(c2cccs2)Nc2sc3c(c21)CCCC3 (centres undefined),2.5µM,i,i,?,?
Cc1c(NC(=S)N/N=C/c2ccc(N(C)C)cc2)c(=O)n(-c2ccccc2)n1C,i,?,18µM,i,i
COc1ccc(CCNc2nc(-c3ccc(C)cc3)cc(C(F)F)n2)cc1OC,i,nt,nt,?,i
O=C1N=C(N2CCOCC2)S/C1=C\c1ccccc1OS(=O)(=O)c1ccccc1,i,i,i,i,i
C=CCNC(=S)Nc1ccc(C)cc1[N+](=O)[O-],i,i,?,i,i
O=C(CCC(=O)c1cccs1)c1cccs1,i,i,?,i,i
Cc1cccc(NC(=S)N2N=CCC2c2ccccc2)c1 (centres undefined),i,?,i,i,i
C=Cc1ccc(Cn2c(=O)n(-c3cccc(Cl)c3)c(=O)c3c4c(sc32)CN(C(C)=O)CC4)cc1,?,nt,nt,?,i
CCC(=O)N1c2ccccc2CC1C(=O)NCc1cc(Br)ccc1OC (centres undefined),i,nt,nt,i,i
CC(C)c1nnc(NC(=O)CCS(=O)(=O)c2nc(-c3cccs3)cc(C(F)(F)F)n2)s1,i,1.58µM,1.78µM,i,i
Fc1ccc(-c2noc3ncnc(NC4CCCCC4)c23)cc1,i,nt,nt,i,i
CC(C)c1ccc(-c2nnn(CCC(=O)O)n2)cc1,i,?,0.4µM,i,i
O=C1N/C(=N\N=C\c2ccc3ncccc3c2)SC1Cc1ccc(SC(F)F)cc1 (centres undefined),i,?,i,i,i
